Compounds with a hit are over-represented: about 6.5% of the library has one in this group of screens.
FMDV antiviral – antivirals against foot and mouth disease virus | Potency, µM (series often up to 57.9 µM), for inactives: at the highest dose activity change, negative = inhibition, hits mostly inhibitors | 410,000 compounds, 1.2% hits | FMDV antiviral cell-based qHTS; calls by dose curve; tested in HEK293T cells; note: read-out not given here; potency is the fitted concentration of half-maximal effect; nearly all actives have a fitted effect of over 45% in size
Lassa entry inh – blocks Lassa virus binding to or entry into cells; Lassa virus pseudotype entry inhibition, cell reporter; Potency, µM (top dose mostly 37.9 µM), for inactives: at the top dose activity change, negative = inhibition, most hits filed as inhibitors; 300,000 compounds, 1.2% hits; AID 540256; calls by dose curve; tested in HEK293 cells; note: potency is the fitted concentration of half-maximal effect; nearly all actives have a fitted effect of over 50% in size
Vaccinia mCherry – vaccinia inhibition (mCherry reporter). Potency, µM (top dose mostly 36.5 µM), for inactives: top-dose activity change, negative = inhibition, actives largely listed as inhibitors. 310,000 compounds, 0.63% hits. AID 720579. Vaccinia virus mCherry reporter infection, fluorescence; calls by dose curve; tested in A549 cells; note: potency is the fitted concentration of half-maximal effect; nearly all actives have a fitted effect of over 35% in size
HCMV antiviral – blocks human cytomegalovirus replication | activity change, negative = inhibition, % at 57.5 µM | 410,000 compounds, 4.5% hits | HFF cells, HCMV-luciferase reporter, 72 h; stronger effect = lower value; in the data active = activity change below about -60%; inconclusive = no clear call, values can overlap the other calls; inactive = above about -39%
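Luciferase read-out from HCMV-luciferase-infected HFFs (MOI 1 PFU/cell) 72 h post infection at 37C; compounds added after 16 h cell attachment; activity normalized between buffer-only basal and Salinomycin (10uM) inhibitor controls.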
MARV entry inh – Marburg virus entry inhibition; Marburg virus pseudotyped entry inhibition, cell reporter; Potency, µM (top dose mostly 37.8 µM), for inactives: top-dose activity change, negative = inhibition, hits mostly inhibitors; 300,000 compounds, 1.8% hits; AID 540276; calls by dose curve; tested in HEK293 cells; note: potency is the fitted concentration of half-maximal effect
Vaccinia Venus – inhibitors of vaccinia virus (Venus reporter). Vaccinia virus Venus reporter expression, fluorescence. Potency, µM (highest dose often 36.5 µM), inactives show at the highest dose activity change, negative = inhibition, most hits filed as inhibitors. 330,000 compounds, 0.46% hits; calls by dose curve; tested in A549 cells; note: potency is the fitted concentration of half-maximal effect; nearly all actives have a fitted effect of over 30% in size
Active calls of the source: *; i = inactive; ? = inconclusive; . = no result given; [ ] = remark or other dose. % is set by controls: 0 for no effect and ±100 for the full control effect.

SMILES	FMDV antiviral	Lassa entry inh	Vaccinia mCherry	HCMV antiviral	MARV entry inh	Vaccinia Venus
CN(C(=O)CSc1nc2ccc(NC(=O)COc3ccc(F)cc3)cc2s1)c1ccccc1	?	?	?	-70.3*	?	?
COC(=O)[C@]1(C#N)CC(=O)N([C@H](c2ccccc2)[C@@H](O)c2ccccc2)[C@@H]1c1ccccc1	.	.	.	-17.7	.	.
COc1ccc2c3n([n+]([O-])c2c1)C(C)CN=C3c1ccc(Cl)cc1 (centres undefined)	.	.	.	49.8	.	.
COc1ccc(-c2noc(CSc3nnc(C)n3-c3ccc(C)cc3)n2)cc1	-21.9%	?	-10.1%[7.34 µM]	-22.8	-3.9%[46.1 µM]	-9.7%[7.34 µM]
COc1cccc(CN2CCN3C(C(=O)Nc4ccccc4)=COC3=NC2=O)c1	.	.	.	-61.7*	.	.
CCOC(=O)c1sc2ccccc2c1S(=O)(=O)N1CCN(c2cc(C)ccc2C)CC1	-12.1%	-5.2%[46.1 µM]	-7.5%	3.2	.	0.8%
CCN(Cc1ccccc1)S(=O)(=O)c1ccc(C(=O)N(CCCN(C)C)c2nc3c(C)c(C)ccc3s2)cc1	-13.5%	2.82µM*	11.2µM*	-16.2	6.31µM*	?
Oc1ccc(Nc2nccc3[nH]c(-c4cccc(F)c4)cc23)cc1	.	.	.	-9.2	.	.
COc1ccccc1-c1cc(C(F)(F)F)nc(S(=O)(=O)CCCC(=O)Nc2cccnc2Cl)n1	14.1µM*	?	?	-90.1*	?	?
CCCCn1nc(C(=O)NCC(c2cccs2)N2CCOCC2)c2ccccc2c1=O (centres undefined)	31.6µM*	.	.	?	.	.
Cc1ccc(S(=O)(=O)N2CCCc3cc(NS(=O)(=O)c4ccc(F)c(C)c4)ccc32)cc1	-39.6%	-26.9%[46.1 µM]	?	-60.5*	.	?
Cc1cccc(Cn2nc(C(C)(C)C)cc2C(=O)Nc2ccc(F)cc2)c1	?	?	-21.5%[7.34 µM]	-93.0*	?	10.8%[7.34 µM]
C/C(=N\NC(=O)c1c(C)nc2ccccn12)c1ccc(O)cc1O	2.9%	-26.5%[46.1 µM]	?	-82.3*	-26.7%[46.1 µM]	?
Cc1ccc(C)c(C(=O)CN2C(=O)c3ccccc3C2=O)c1	17.2%	-0.4%[46.1 µM]	-21.9%	-13.7	-3.0%[46.1 µM]	-2.7%
Cc1ccc(Cn2c(C(=O)O)c(CNCCc3ccco3)c3ccc(C)cc32)cc1	6.8%	-5.6%[46.1 µM]	13.6%	48.8	.	-2.1%
Cc1ccc2cc(C#N)c(NCCNC(=O)C3CC3)nc2c1C	?	-2.3%	.	-87.5*	?	.
CCCCn1c(-c2csc3c2CCC(C)C3)n[nH]c1=S (centres undefined)	-16.3%	14.8%	.	-60.9*	-1.9%	.
C[C@]12CCC3C(CC[C@H]4C[C@@H](O)CC[C@]34C)[C@H]1C=CC2=O (some centres undefined)	20µM*	?	?	0.0	?	?
Cc1ccc(OCc2ccc(C(=O)Nc3c(C)nn(Cc4c(F)c(F)c(F)c(F)c4F)c3C)o2)c([N+](=O)[O-])c1	?	?	.	-39.4	16.4µM*	.
CC(=O)c1ccc(NC(=O)C(C)Sc2nnc(-c3ccncc3)n2C2CC2)cc1 (centres undefined)	-23.4%	20.8%	-19.6%	-63.8*	?	-9.9%
O=C(O)CCSc1nnc(-c2ccc3c(c2)OCO3)o1	-15.3%	?	-18.2%	-75.4*	?	-10.0%
COc1cccc(N2CCN(c3ncnc4c3[nH]c3ccccc34)CC2C)c1 (centres undefined)	.	.	.	-102.5*	.	.
O=C(/C=C/Nc1ccc(F)cc1Br)c1ccccc1	2.82µM*	2µM*	2.8%	?	?	-3.1%
CCOC(=O)c1cccc(NC(=O)Nc2ccc3c(c2)N(C)C(=O)c2ccccc2S3)c1	?	4.4%[46.1 µM]	-21.9%	-33.7	?	-22.6%
CC(C)(C)c1cc(C(=O)CCN2CCOCC2)cc(C(C)(C)C)c1O	-14.7%	-2.0%	11.2µM*	-76.7*	-1.1%	?
SMILES	FMDV antiviral	Lassa entry inh	Vaccinia mCherry	HCMV antiviral	MARV entry inh	Vaccinia Venus
COc1ccc2c3c(n(C)c2c1)[C@H](CO)N(C(=O)Cc1ccccc1)CC31CCN(C(=O)Cc2ccccc2)CC1	.	.	.	24.5	.	.
Cc1ccc(C(=O)Nc2sc3c(c2C(=O)O)CCCCC3)o1	-44.4%	7.94µM*	?	40.5	6.31µM*	?
CC(=O)c1ccc(OCc2cc(C(=O)N3CCN(C4CCCC4)C(=O)C3)no2)cc1	31.7%	3.16µM*	-5.0%	59.0	2.7%	-20.5%
O=C(/C=C/c1ccc2c(c1)OCO2)Nc1nc(-c2ccc(F)cc2F)cs1	.	17.8%	.	.	3.1%	.
O=C(Nc1ccccn1)c1ccc(Cl)c(S(=O)(=O)N2CCc3ccccc32)c1	25.1µM*	.	.	-92.5*	.	.
COc1ccc(/C=N/NC(=O)c2ccc(N)cc2)cc1Cn1cc([N+](=O)[O-])cn1	-17.5%	?	?	-5.0	7.94µM*	17.4%
CCCS(=O)(=O)N1CC(=O)N(c2cc(C)cc(C)c2)C(C)(C(=O)NC2CCCCCC2)C1 (centres undefined)	12.2%	28.9%[46.1 µM]	-12.5%	0.0	.	-8.0%
COCCN(C)c1ccc2c(-c3ccccc3OC)noc2n1	.	.	.	31.6	.	.
COc1ccc(C2=Nn3c(nnc3-c3ccccc3)SC2)cc1OC	-8.3%	-26.7%	.	3.8	-29.6%	.
COc1cc(CN2CCN(Cc3ccc(SC)cc3)CC2)cc(OC)c1O	?	-15.0%	-27.2%	8.9	-8.7%[46.1 µM]	-1.2%
C=CCn1cc(C(=O)NCc2ccc3c(c2)OCO3)c(=O)c2cc(S(=O)(=O)N(CC)CC)ccc21	-14.6%	0.708µM*	-23.8%	-4.9	?	-22.1%
CCC(C)NC(=O)c1c(N)n(/N=C/c2ccccn2)c2nc3ccccc3nc12 (centres undefined)	-19.5%	8.4%	.	?	?	.
CCN1CCCC1CNC(=O)c1cnn(-c2nccc(-c3cccs3)n2)c1C(C)C (centres undefined)	3.1%	.	-21.3%	.	.	-10.0%
C[n+]1c2ccccc2nc2ccc(NCCO)cc21	?	?	261.5%	-80.7*	?	390.8%
COC(=O)C1CCN(Cc2ccc3c(c2)CN(C(=O)c2cc(-c4ccc(C)o4)[nH]n2)CCO3)CC1	-8.4%	.	5.8%	.	.	7.1%
CC(NC(=O)CCCn1c(=O)c2cccn2c2cccnc21)c1ccccc1 (centres undefined)	2.0%	-3.7%[46.1 µM]	-11.3%	-65.0*	.	-13.1%
O=C(NC1CCCCC1)N1CCN(C(c2ccccc2)c2ccccc2)CC1	.	13µM*	-11.2%	-12.7	?	-15.2%
O=C(NC1CCCCCCC1O)c1ccccc1 (centres undefined)	19.1%	6.7%	i	-9.6	?	-13.1%
C=CCN(c1ccccc1)S(=O)(=O)c1cccc(C(=O)N(CC)CC(=O)Nc2c(F)cccc2F)c1	2.0%	17.8µM*	-10.0%	6.6	?	-19.2%
C=CCN1c2ccccc2[C@]23CCC(=O)N(CC4CC4)C2=NC(C(=O)OC)=C(C(=O)OC)[C@H]13	.	.	.	.	19.4%[14.2 µM]	.
FC(F)(F)c1nnc2c(Sc3ccccn3)nc3ccccc3n12	6.2%	1.5%	.	-2.9	-19.3%	.
Cc1ccc(C[n+]2c(-c3ccc(C)cc3)cc(-c3ccc(C)cc3)cc2-c2ccc(C)cc2)cc1	?	.	?	.	.	3.55µM*
